The source of these data is PubChem BioAssay.

SMILES strings stand for the structures. Active and inactive are the calls of the source.

Assay [1] is described as follows: binders of probe aFSTL3 on microarray, primary screen, stem cell growth factor project, biochemical, small-molecule microarray, fluorescence 635/667 (AID 1064).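 Also: measures binding of the biotinylated anti-FSTL3 antibody to printed compounds.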 Conditions: higher = more signal.
Assay [2] in a line: binders from COS7 lysate, DM2A8 probe, primary screen, torsin A project, cell lysate, small-molecule microarray, fluorescence 635/667 (AID 1065). The following applies: higher = more signal, COS7 lysate expressing mutant human TOR1A.
Assay [3] is described as follows: binders of probe aFGF2 on microarray, primary screen, stem cell growth factor project, biochemical, small-molecule microarray, fluorescence 635/667 (AID 1067).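 Also: measures binding of biotinylated aFGF2 protein to printed compounds on slides; z-score merges feature fluorescence and signal-to-noise across triplicate slides.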 Conditions: higher = more signal.
Assay [4] is described as follows: binders of probe aFGF10 on microarray, primary screen, stem cell growth factor project, biochemical, small-molecule microarray, fluorescence 635/667 (AID 1071).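 Also: score merges 667 nm spot intensity and signal to noise from triplicate slides.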 The following applies: higher = more signal.
Assay [5] deals with Neurogenic locus notch homolog protein 2 (Homo sapiens) (UniProt Q04721). Description: Notch2 binders on small-molecule microarrays, primary screen, biochemical, small-molecule microarray, 635 nm fluorescence, stem cell growth factors (AID 1073). The following applies: Notch2 binding, higher = more signal.
Assay [6] concerns the target Pro-neuregulin-1, membrane-bound isoform (Homo sapiens) (UniProt Q02297). Description: NRG1 binders on small-molecule microarrays, primary screen, psychiatric disease protein project, biochemical, small-molecule microarray, fluorescence 635/667 (AID 1075).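 Also: score combines 667 nm spot fluorescence with signal to noise.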 The following applies: NRG1 binding, 635 nm fluorescence, higher = more signal.
Assay [7] deals with Neuregulin-1 EGF-like domain. Description: binders of neuregulin-1 EGF-like domain, primary screen, biochemical, small-molecule microarray, 635 nm fluorescence (AID 1081).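 Also: binding of the protein to compounds printed on small-molecule microarray slides.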 The following applies: small-molecule microarray binding, higher = more signal.
The nature of assay [8]: FRG1 promoter luciferase signal modulators, primary screen, FRG1 inhibition for FSHD, cell-based, C2C12 myotubes, firefly/Renilla luciferase, luminescence (AID 1084). Conditions: higher = more signal, called active from +8 up or from −8 down.
Assay [9] in a line: binders of probe aFST on microarray, primary screen, stem cell growth factor project, biochemical, small-molecule microarray, fluorescence 635/667 (AID 1086).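 Also: score merges 667 nm fluorescence with signal-to-noise of each printed compound spot.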 Conditions: higher = more signal.
A short description of assay [10]: binders of probe aHhip on microarray, primary screen, stem cell growth factor project, biochemical, small-molecule microarray, fluorescence 635/667 (AID 1087).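 Also: score merges spot fluorescence at 667nm with spot signal to noise ratio.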 The following applies: higher = more signal.

Sequence of Neurogenic locus notch homolog protein 2 (Homo sapiens) (Q04721 whole entry, looked up, canonical isoform): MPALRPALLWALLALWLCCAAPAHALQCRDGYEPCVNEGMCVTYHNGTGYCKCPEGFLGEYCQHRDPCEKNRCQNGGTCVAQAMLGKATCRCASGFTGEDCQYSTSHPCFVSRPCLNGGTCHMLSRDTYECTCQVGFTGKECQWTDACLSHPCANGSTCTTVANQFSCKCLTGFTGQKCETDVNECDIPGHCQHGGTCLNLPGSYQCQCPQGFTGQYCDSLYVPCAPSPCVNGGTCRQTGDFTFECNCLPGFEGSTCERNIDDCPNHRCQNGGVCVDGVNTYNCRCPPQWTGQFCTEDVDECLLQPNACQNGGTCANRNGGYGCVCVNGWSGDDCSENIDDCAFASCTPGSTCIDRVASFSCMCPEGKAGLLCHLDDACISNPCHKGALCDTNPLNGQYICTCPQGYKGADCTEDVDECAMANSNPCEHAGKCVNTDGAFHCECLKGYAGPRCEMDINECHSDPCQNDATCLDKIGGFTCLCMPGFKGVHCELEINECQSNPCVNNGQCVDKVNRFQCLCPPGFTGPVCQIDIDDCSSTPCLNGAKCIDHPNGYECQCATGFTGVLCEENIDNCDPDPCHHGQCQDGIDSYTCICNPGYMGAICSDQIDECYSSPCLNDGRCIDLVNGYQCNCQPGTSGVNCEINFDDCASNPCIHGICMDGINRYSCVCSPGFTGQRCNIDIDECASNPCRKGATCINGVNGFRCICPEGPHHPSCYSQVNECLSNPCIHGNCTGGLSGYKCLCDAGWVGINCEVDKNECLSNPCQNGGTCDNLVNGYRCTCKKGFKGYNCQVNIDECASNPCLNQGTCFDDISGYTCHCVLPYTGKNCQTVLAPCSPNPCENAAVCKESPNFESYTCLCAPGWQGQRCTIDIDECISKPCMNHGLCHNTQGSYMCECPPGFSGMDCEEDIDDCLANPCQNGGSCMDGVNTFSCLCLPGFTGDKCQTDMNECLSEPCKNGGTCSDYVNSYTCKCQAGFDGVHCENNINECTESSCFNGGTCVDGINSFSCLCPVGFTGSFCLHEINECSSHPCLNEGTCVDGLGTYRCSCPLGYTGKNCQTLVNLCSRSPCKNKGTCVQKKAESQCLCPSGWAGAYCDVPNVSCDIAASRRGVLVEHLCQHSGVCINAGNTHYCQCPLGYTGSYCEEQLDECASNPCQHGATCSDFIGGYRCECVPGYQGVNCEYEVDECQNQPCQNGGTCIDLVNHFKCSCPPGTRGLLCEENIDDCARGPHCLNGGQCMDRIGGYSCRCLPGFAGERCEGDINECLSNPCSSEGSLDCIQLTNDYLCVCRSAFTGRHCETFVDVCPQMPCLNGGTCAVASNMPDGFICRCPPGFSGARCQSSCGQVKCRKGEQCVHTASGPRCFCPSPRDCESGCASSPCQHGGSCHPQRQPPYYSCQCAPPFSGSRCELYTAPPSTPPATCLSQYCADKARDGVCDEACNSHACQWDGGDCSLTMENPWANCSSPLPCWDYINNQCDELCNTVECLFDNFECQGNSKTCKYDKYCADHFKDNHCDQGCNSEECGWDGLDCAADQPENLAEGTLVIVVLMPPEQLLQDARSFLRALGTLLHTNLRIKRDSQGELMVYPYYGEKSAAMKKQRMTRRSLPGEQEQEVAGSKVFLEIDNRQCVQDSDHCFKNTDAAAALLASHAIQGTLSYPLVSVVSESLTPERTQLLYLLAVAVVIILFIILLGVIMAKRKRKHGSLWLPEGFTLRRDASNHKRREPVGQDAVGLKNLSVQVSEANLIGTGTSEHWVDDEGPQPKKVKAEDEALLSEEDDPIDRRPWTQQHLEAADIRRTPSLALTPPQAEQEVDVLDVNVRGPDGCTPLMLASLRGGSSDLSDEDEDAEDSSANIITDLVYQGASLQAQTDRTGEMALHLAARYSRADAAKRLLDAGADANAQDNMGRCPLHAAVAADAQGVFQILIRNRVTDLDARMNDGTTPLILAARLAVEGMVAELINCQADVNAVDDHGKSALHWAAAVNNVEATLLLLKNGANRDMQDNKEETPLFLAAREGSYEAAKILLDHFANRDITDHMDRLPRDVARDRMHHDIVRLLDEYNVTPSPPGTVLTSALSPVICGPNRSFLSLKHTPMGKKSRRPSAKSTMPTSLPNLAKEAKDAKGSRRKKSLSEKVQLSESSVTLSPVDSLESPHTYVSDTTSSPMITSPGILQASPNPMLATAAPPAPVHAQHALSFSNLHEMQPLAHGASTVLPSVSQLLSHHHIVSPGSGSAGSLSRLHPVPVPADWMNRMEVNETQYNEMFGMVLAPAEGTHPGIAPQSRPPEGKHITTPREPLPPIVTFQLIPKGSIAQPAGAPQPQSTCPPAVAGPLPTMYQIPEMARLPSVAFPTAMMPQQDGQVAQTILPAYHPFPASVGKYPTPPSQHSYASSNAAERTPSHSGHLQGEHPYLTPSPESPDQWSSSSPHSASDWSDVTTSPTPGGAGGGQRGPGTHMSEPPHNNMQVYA
Sequence of Pro-neuregulin-1, membrane-bound isoform (Homo sapiens) (Q02297 whole entry, looked up, the tested form may be a part, canonical isoform): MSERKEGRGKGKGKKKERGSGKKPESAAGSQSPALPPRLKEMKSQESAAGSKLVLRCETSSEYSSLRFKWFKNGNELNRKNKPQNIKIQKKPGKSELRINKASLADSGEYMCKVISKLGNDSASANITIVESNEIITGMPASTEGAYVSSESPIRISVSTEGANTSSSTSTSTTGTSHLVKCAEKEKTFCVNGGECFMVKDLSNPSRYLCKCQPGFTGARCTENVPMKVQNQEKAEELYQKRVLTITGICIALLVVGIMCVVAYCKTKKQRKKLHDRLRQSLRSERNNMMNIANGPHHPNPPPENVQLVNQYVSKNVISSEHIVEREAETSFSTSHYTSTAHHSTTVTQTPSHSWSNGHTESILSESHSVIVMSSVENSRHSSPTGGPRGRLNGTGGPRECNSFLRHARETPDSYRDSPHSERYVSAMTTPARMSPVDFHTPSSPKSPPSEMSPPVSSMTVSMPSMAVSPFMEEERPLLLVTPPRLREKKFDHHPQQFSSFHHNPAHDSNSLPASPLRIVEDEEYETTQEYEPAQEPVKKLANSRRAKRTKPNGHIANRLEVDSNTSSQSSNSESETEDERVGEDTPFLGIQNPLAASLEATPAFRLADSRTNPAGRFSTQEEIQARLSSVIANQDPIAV

`CN1CCC(CCCO)=CC1c1ccc(CN2CCCC2)cc1` (stereo not given): the composite z-score was found to be 1.16 in assay [1]; 2.31 in assay [2]; 0.0626 in assay [3]; 0.789 in assay [4]; 1.12 in assay [5]; 1.7 in assay [6]. For the same molecule, the composite z-score is 1.27 in assay [7], 0.612 in [9] and -0.0237 in assay [10]. The z-score in [8] was 0.745 (inactive).

For the molecule `CCCCCCCCCCC(O)C1C=CC2C(=O)N(Cc3ccccc3)C(=O)C2N1n1cnnc1` (stereo not given), the composite z-score in [1] is 0.794; in [2] it was 0.0622; in [3] it was 0.279; in [4] it was 0.137; in assay [5], 0.53; in assay [6], 0.919. The figures for the composite z-score in assay [7], in assay [9] and in assay [10] were 0.843, 1.08 and 0.582, respectively. The z-score in [8] was 1.91 (inactive).

On to `COCCOC(=O)N1C(=O)[C@@]2(c3cc(C#CCNC(N)=O)ccc31)[C@H](C(=O)N1CCN(c3ncccn3)CC1)[C@H]1C(=O)O[C@H](c3ccccc3)[C@H](c3ccccc3)N1[C@@H]2c1ccccc1OCCO`, for which the composite z-score in [1] came to 0.397; in assay [2], 0.242; in [3], 0.0811; in [4], 0.947; in assay [5], 1.12; in assay [6] it was 0.727. The composite z-score in assay [7] was 1.09; in assay [9], 1.28; in [10], -0.204. In addition, the z-score in assay [8] was -0.311 (inactive).

`COC(=O)c1c(CC[C@@H](CO)NC(=O)N[C@@H](Cc2ccccc2)Cn2cc(C3(O)CCCCC3)nn2)oc(C(C)=O)c1C(=O)OC`: the composite z-score in [1] is -0.352; in assay [2] it was 1.02; in [3], -0.0478; in assay [4], 0.337; in [5], 0.617; in [6], 0.824. The composite z-score was 0.862 in [7], 0.439 in assay [9] and -0.0994 in assay [10]. Further, the z-score in [8] was 1.14 (inactive).

`CC(c1ccccc1)C(O)C1C=CC2C(=O)NC(=O)C2N1Nc1ccccn1` (stereo not given): the composite z-score was 0.166 in assay [1]; -0.0988 in [2]; -0.044 in [3]; 0.306 in [4]; 1.5 in assay [5]; 0.142 in assay [6]. Besides, the composite z-score in assay [7] is 1.33; in [9], 0.421; in assay [10], -0.271. Besides, in assay [8], the z-score was 1.14 (inactive).

For `NCCCCCCNC(=O)[C@H]1C[C@H]2C(=O)NCC(=O)N2[C@H]1c1cccc(OCCO)c1`, the composite z-score in assay [1] was -0.196; in [2], 0.615; in assay [3], -0.0647; in [4] it was 0.477; in assay [5] it was 0.363; in [6], 0.933. Besides, the composite z-score in [7] was 1.13; in assay [9] it was 0.0417; in assay [10] it was -0.0994. For the same molecule, in assay [8], the z-score was 1.03 (inactive).

For `N[C@@H](Cc1ccccc1)Cn1cc(-c2ccccc2)nn1`, the composite z-score in assay [1] is 0.407; in assay [2], 0.556; in assay [3] it was -0.0613; in assay [4], -0.161; in assay [5] it was 0.0615; in assay [6], 0.429. The composite z-score is 0.198 in assay [7], 0.746 in assay [9] and -0.186 in assay [10]. For the same molecule, in assay [8], the z-score was 0.874 (inactive).

On to `O=C(OCCF)C1=CCC(c2cccc(Cl)c2)O1` (stereo not given), for which the composite z-score in assay [1] was -0.422; in assay [2], 0.0213; in assay [3] it was -0.0907; in [4], 0.193; in [5] it was 0.926; in assay [6], -0.0442. For the same molecule, the values for the composite z-score in assay [7], in [9] and in [10] were 1.03, 0.5 and -0.226, respectively. For the same molecule, the z-score in [8] is -1.68 (inactive).

Turning to `C=CCN1C(=O)[C@]2(O[C@H](CCO)[C@@H]([Si](C)(C)c3ccc(OC)cc3)[C@@H]2C)c2cc(NC(=O)[C@H](C)O)ccc21`, the composite z-score in [1] was -0.561; in assay [2], 0.363; in [3], -0.0158; in assay [4] it was 1.08; in assay [5] it was 0.327; in [6] it was 1.35. Besides, the composite z-score in assay [7] was 1.2; in [9], -0.412; in assay [10] it was -0.216. In assay [8], the z-score was -3.94 (inactive).

As to `O=C1N(CCS(=O)(=O)c2ccccc2)Cc2ccccc2C[C@]12N=C(c1ccc(OCCCO)cc1)O[C@@H]2c1ccccc1`, the composite z-score is 1.36 in assay [1]; 0.97 in assay [2]; 0.0901 in assay [3]; -0.0674 in assay [4]; 0.633 in [5]; 1.33 in assay [6]. Moreover, the composite z-score in [7] was 1.31; in [9], 0.607; in [10], -0.27. Moreover, the z-score in [8] was -0.436 (inactive).

Turning to `NC(=O)NCC#Cc1ccc2c(c1)[C@]1(C(=O)N2)[C@H](C(=O)N2CCCCCCC2)[C@H]2C(=O)O[C@H](c3ccccc3)[C@H](c3ccccc3)N2[C@@H]1c1ccc(OCCO)cc1`, the composite z-score in assay [1] amounted to 3.14; in [2], 0.756; in assay [3], 0.326; in assay [4] it was 0.904; in assay [5], 0.481; in [6], 0.463. In addition, the values for the composite z-score in assay [7], in [9] and in assay [10] were 0.292, 3.05 and 3.7, respectively. For the same molecule, the z-score in assay [8] was 0.832 (inactive).

Take `O=C1C[C@]2(c3ccc([N+](=O)[O-])cc3)C(=O)N(CC(F)(F)F)c3cc(CO)ccc3[C@H]2N1CC12CC3CC(CC(C3)C1)C2`: the composite z-score in [1] was -0.127; in assay [2], 0.0228; in [3] it was -0.101; in assay [4], 0.0063; in assay [5] it was -0.284; in assay [6], -0.0962. Further, the values for the composite z-score in assay [7], in [9] and in [10] were 0.988, 0.0443 and -0.249, respectively. Besides, the z-score in assay [8] was -0.659 (inactive).

In the case of `C=CCNC(=O)[C@@H]1[C@H]2C(=O)O[C@H](c3ccccc3)[C@H](c3ccccc3)N2[C@H](c2ccccc2OCCO)[C@@]12C(=O)Nc1ccc(C#CC3=CCCCC3)cc12`, the composite z-score was -0.098 in [1]; 0.571 in [2]; 0.0368 in [3]; 0.865 in assay [4]; 1.25 in assay [5]; 0.948 in [6]. In addition, the composite z-score in assay [7] is 1.12; in assay [9] it was 0.639; in [10], 0.134. Besides, the z-score in [8] is 0.0472 (inactive).

As to `[N-]=[N+]=NCc1ccccc1C[C@@]1(C(=O)NCC(O)CO)N=C(c2ccc(OCCCO)cc2)O[C@@H]1c1ccccc1CN=[N+]=[N-]` (stereo not given in full), the composite z-score is 0.178 in [1]; -0.342 in assay [2]; 0.0587 in assay [3]; 0.939 in assay [4]; 1.43 in assay [5]; 1.34 in [6]. Also, the figures for the composite z-score in assay [7], in assay [9] and in assay [10] were 1.21, 0.704 and -0.115, respectively. For the same molecule, in assay [8], the z-score is -0.429 (inactive).

Turning to `COc1ccc(C(=O)Nc2cccc(CN3C(=O)[C@]4(O[C@H](CC(=O)N5CCC[C@H]5CO)[C@@H]([Si](C)(C)c5ccc(OC)cc5)[C@@H]4C)c4ccccc43)c2)cc1`, the composite z-score is -0.0422 in assay [1]; 0.717 in assay [2]; 0.0257 in [3]; 0.394 in assay [4]; 0.135 in [5]; 0.847 in assay [6]. In addition, the composite z-score in assay [7] was 1.12; in [9], 0.156; in [10], -0.253. Further, the z-score in [8] was -1.22 (inactive).

With `O=C1OCCC=C[C@H]2OC34C=CCN(c5ccc6ccccc6c5)C(=O)[C@H]3N(CCCCCO)C(=O)[C@@H]4C12` (stereo not given in full), the composite z-score is 1.05 in assay [1]; 2.06 in assay [2]; -0.116 in [3]; 0.0074 in assay [4]; -0.377 in assay [5]; 2.17 in [6]. Moreover, the composite z-score was 1.57 in assay [7], -0.188 in assay [9] and 0.0176 in assay [10]. Besides, the z-score in [8] is -0.517 (inactive).
